PLK1 PBD block – qHTS for Inhibitors of PLK1-PDB (polo-like kinase 1 - polo-box domain): Primary Screen. Serine/threonine-protein kinase PLK1 (Homo sapiens), P53350. Plk1 PBD binding of FITC phosphopeptide, fluorescence polarization. Potency, µM, for inactives: max response, negative = inhibition, usual class: inhibitors. 2.8% of 360,000 active; note: series mostly up to about 57 µM; nearly all actives have a fitted effect of over 65% in size
Target sequence (P53350 whole entry, looked up, the tested form may be a part): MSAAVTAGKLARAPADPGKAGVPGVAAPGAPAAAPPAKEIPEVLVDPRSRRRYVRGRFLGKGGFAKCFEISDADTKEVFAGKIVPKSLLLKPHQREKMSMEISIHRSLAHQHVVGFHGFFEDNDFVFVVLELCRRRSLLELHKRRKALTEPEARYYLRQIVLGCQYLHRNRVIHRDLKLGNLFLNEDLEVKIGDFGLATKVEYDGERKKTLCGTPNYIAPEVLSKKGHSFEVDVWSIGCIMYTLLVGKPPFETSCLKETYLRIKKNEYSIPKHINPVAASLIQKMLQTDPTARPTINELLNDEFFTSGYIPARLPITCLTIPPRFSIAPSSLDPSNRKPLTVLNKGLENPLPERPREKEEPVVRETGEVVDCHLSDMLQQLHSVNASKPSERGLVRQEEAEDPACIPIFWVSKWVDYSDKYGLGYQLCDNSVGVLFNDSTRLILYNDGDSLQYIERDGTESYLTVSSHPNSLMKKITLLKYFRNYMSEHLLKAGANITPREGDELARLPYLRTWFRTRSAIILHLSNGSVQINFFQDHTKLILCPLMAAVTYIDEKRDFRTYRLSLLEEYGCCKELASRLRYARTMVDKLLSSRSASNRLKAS
TDP1 cell CPT – qHTS for Inhibitors of human tyrosyl-DNA phosphodiesterase 1 (TDP1): qHTS in cells in presence of CPT. chicken DT40 Tdp1-/-;hTDP1 cells + 20 nM CPT, ATP luminescence, 48 h. Potency, µM (top dose mostly 46.2 µM), for inactives: top-dose activity change, negative = growth inhibition, hits mostly inhibitors. 12% of 420,000 active; note: nearly all actives have a fitted effect of over 55% in size
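Cell growth measured by CellTiter-Glo luminescence after a minimum 48 h, 37 C compound exposure with 20 nM CPT in Tdp1-knockout DT40 cells stably expressing hTDP1, seeded 400/well; qHTS titration format.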
KAT2A inh – qHTS Assay for Inhibitors of GCN5L2. Histone acetyltransferase KAT2A (Homo sapiens), Q92830. GCN5L2 HAT assay, ThioGlo1 CoA-SH fluorescence. Potency, µM (series often up to 58.9 µM), without a hit: top-dose activity change, negative = inhibition, most hits filed as inhibitors. 0.21% of 390,000 active
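Fluorescence readout, Ex340nm/Em540nm: ThioGlo1 (50uM final) reacts with free CoA thiol released as 20nM GCN5L2 acetylates H3(1-25) peptide (75uM) using acetyl-CoA (70uM). Compound and enzyme sat 15 min beforehand; 20 min room-temperature reaction.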
TDP1 block – qHTS Assay for Inhibitors of Tyrosyl-DNA Phosphodiesterase (TDP1) | Potency, µM (titrated, usually from 130 µM), inactives show at the highest dose activity change, negative = inhibition, actives largely listed as inhibitors | 0.28% of 350,000 active | recombinant TDP1, AlphaScreen DNA substrate cleavage; note: nearly all actives have a fitted effect of over 40% in size
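Recombinant human Tdp1 (E. coli-expressed, 1 nM final) preincubated with compounds 15 min at room temperature, then 5'-biotin/3'-phosphotyrosine-FITC DNA substrate (15 nM final) added for 5 min. AlphaScreen beads (10 ug/ml final) added 10 min; cleavage lowers signal.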
VDR inhibitor – Inhibitors of the vitamin D receptor (VDR): qHTS | Vitamin D3 receptor (Homo sapiens), P11473 | AID 504847, 2011 | Potency, µM, inactives show max response, negative = inhibition, actives largely listed as inhibitors | 0.93% of 400,000 active | VDR-SRC2-3 peptide fluorescence polarization, 2 h
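Two reagent solutions held at 4 deg C in the dark were dispensed, compounds pinned at 23 nl, and the mixture incubated 2 h at room temperature. Read-out: fluorescence polarization of VDR–SRC2-3 peptide binding.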
DT40 TDP1 no CPT – qHTS for Inhibitors of human tyrosyl-DNA phosphodiesterase 1 (TDP1): qHTS in cells in absence of CPT; DT40 Tdp1-/- hTDP1 cells, no CPT, ATP luminescence, 48 h; Potency, µM (doses to about 46.2 µM), without a hit: top-dose activity change, negative = growth inhibition, usual class: inhibitors; 15% of 420,000 active; AID 686978, 2013; note: nearly all actives have a fitted effect of over 55% in size
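Seeded 400 DT40-hTDP1 cells/well (vehicle DMSO, no 20 nM CPT); pinned compounds; ≥48 hr at 37 °C; CellTiter-Glo luminescence as viability measure.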
* hit, by the source's call; ? = inconclusive; · = not tested or not shown; ! = not active in a repeat; [ ] = another dose, or the depositor's remark. Only some compounds are listed: those with a hit (about 18% of all), similar ones and a draw of the others. Calls come from the whole dose curve; as a rule, active = well fitted curve in the direction sought with a large enough effect; inconclusive = small, poorly fitted or top-dose-only effect, or another doubt; inactive = no such curve, though single readings can be large; an effect the other way counts as inactive or inconclusive. % is set by controls: 0 for no effect and ±100 for the full control effect; potency is the fitted concentration of half-maximal effect.

SMILES	PLK1 PBD block	TDP1 cell CPT	KAT2A inh	TDP1 block	VDR inhibitor	DT40 TDP1 no CPT
CCC1CN2CCC1CC2C(Oc1cc2ccccc2c2ccccc12)c1ccnc2ccc(O)cc12 (stereo not given)	·	·	·	8%[21 µM]	·	·
O=C(c1ccc2c(c1)OCO2)C1CCCN(Cc2ccccn2)C1 (stereo not given)	6%	-16%	?	0%	-3%	-26%
Cc1cccc(C)c1-n1nnnc1C(CCc1ccccc1)N1CCC2(CC1)C(=O)NCN2c1ccccc1 (stereo not given)	-9%	?	·	·	·	?
C=Cc1cc(OC)c2c(c1)c(=O)oc1c2cc(OC)c2c(O)ccc(C3OC(C)C(O)C(C)(O)C3O)c21 (stereo not given)	-8%	0.16µM*	·	·	-8%	0.21µM*
COC(=O)[C@H]1[C@H]2C[C@@H]3c4[nH]c5cc(OC)ccc5c4CCN3C[C@H]2C[C@@H](OC(=O)/C=C/c2cc(OC)c(OC)c(OC)c2)[C@@H]1OC	7%	?	-18%	·	36%	13µM*!
CC1(C)OC(c2ccccc2)=C/C(=C/C=C2C(=O)NC(=O)NC2=O)O1	27%	-23%	-4%	-1%	-8%	?
COc1cc2[nH]c(=S)n(-c3ccccc3)c(=O)c2cc1OC	-3%	1%	-8%	-7%	16%	8%
O=C1c2ccccc2C(=O)N1SC1CCCCC1	1.9µM*	3.7µM*	6%	4%	20µM*	3.7µM*
CCCCCl	·	-19%	-15%	18%	-2%	-2%
O=C(NC(=O)c1c(F)cccc1F)Nc1ccc(Cl)cc1	·	-9%	-4%	2%	11%	-7%
NC(Cc1ccc(C(F)(F)F)cc1)c1csc(Nc2nncc3ccccc23)n1 (stereo not given)	1%	13µM*	·	·	·	21µM*
CC(C)[N+](C)(C)CC(O)CN(c1ccccc1)c1ccccc1 (stereo not given)	-11%	?	8%	3%	1%	-27%
Cc1cc(/C=C2/C(=O)NC(=O)N(c3ccccc3)C2=O)c(C)n1-c1ccc(F)cc1	?	?	·	·	-26%	?
C=C(C=O)C[C@@H]1C[C@H](O)C2OC3C[C@]4(C)OC5/C=C\CC6OC7C(CC=CCC6OC5CCCC4OC3CC2O1)OC1CC2OC3CC(=O)OC3C[C@@H](C)C[C@@]2(C)OC1C[C@@H]7C (stereo not given in full)	?	0.65µM*	1%	0%	?	0.58µM*
CC(C)c1oc(=O)cc2c1[C@@H](O)[C@H]1OC(=O)[C@@]3(C)C[C@@H](O)[C@@H](O)[C@@]2(C)C13 (stereo not given in full)	-2%	2.1µM*	3%	5%	22%	1.8µM*
CN1CC[C@@]2(c3cccc(O)c3)Cc3nc4ccccc4cc3C[C@H]2C1	·	27µM*	-15%[0.501 µM]	7%	2%	?
CCCCCCCC(=O)NC(Oc1ccccc1[N+](=O)[O-])C(Cl)(Cl)Cl (stereo not given)	?	?	-8%	1%	-20%	-16%
CCOc1ccc(CCNC(=O)c2cc3c(-c4cccc(OC)c4)nn(C)c3s2)cc1OCC	·	?	-15%	-2%	-9%	18µM*
CCN1C[C@]2(COC)CC[C@H](OC)[C@@]34C5C[C@H]6C(=O)C5[C@](O)(C[C@H]6OC)[C@@](O)(C(OC)C23)[C@@H]14 (stereo not given in full)	-16%	6%	·	·	-6%	-4%
CN1CCC2(CC1)CCN(C(=O)Oc1ccccc1)CC2	·	5%	8%	·	9%	-11%
O=C(O)Cn1cc(/C=C2\C(=O)NC(=O)N(c3ccc(Cl)cc3)C2=O)c2ccccc21	15µM*	-4%	-14%	·	?	2%
COc1ccc(N2CCN(C(=O)C3CCCN(S(=O)(=O)c4ccc5c(c4)CCCN5C(C)=O)C3)CC2)cc1 (stereo not given)	·	4.1µM*	-4%	-1%	-14%	2.3µM*
O=C(c1cccc(C(F)(F)F)c1)C1CCCN(Cc2ncc[nH]2)C1 (stereo not given)	-6%	?	0.16µM*	-2%	8%	-23%
COC(=O)C1=C(c2ccc(S(C)(=O)=O)cc2)C[C@@H]2CC[C@H]1N2C(=O)N1CCOCC1	-13%	-2%	·	·	-3%	7%
N#Cc1c(Cl)nc(Cl)c2c1CCN(Cc1ccccc1)C2	-14%	?	-3%	3%	?	16µM*
SMILES	PLK1 PBD block	TDP1 cell CPT	KAT2A inh	TDP1 block	VDR inhibitor	DT40 TDP1 no CPT
COc1cc2c(cc1OC)-c1c(OC)c(OC)cc3c1[C@H](C2)N(C)CC3	-1%	?	-1%	-3%	-3%	16µM*
CN1c2ccc([N+](=O)[O-])cc2CC2(C(=O)NC(=O)N(c3ccc(Br)cc3)C2=O)C1c1ccccc1 (stereo not given)	?	18µM*	-15%	7%	-21%	18µM*
COc1ccc([C@H]2C[C@H](O)[C@@H](n3cc(COC(=O)c4ccccc4)nn3)CN2Cc2cccs2)cc1	4%	-2%	·	·	·	?
OC1(CN2CCOCC2)C2CC3CC(C2)CC1C3 (stereo not given)	-1%	-2%	-12%	0%	1%	-16%
O=C(Nc1ccc(F)cc1)c1c(O)c2c(n(Cc3ccccc3)c1=O)CCCC2	27µM*	?	-6%	3%	-11%	3%
O=C(O)CCCC[C@@H]1SC[C@H]2NC(=O)N[C@@H]12	·	6%	·	30%[56.1 µM]	·	-12%
Cc1cccc(-n2c(=O)c3c(c4cc(C)ccc4n3C)n(CC(=O)Nc3ccc(C)c(C)c3)c2=O)c1	·	-20%	1%	3%	-3%	?
C#CCOc1cc(C2C3=C(COC3=O)Nc3cc4c(cc32)OCO4)ccc1OC (stereo not given)	-12%	21µM*	-6%	1%	0%	-61%
COc1ccc(N)cc1	·	·	·	18%	·	·
COc1ccc2c3c1OC1C(O)C=CC4[C@@H](C2)N(C)CC[C@]314 (stereo not given in full)	0%	1%	-3%	1%	-9%	-2%
C[C@H](CO)N1C[C@H](C)[C@@H](CN(C)Cc2ccc(-c3ccccc3)cc2)Oc2c(NC(=O)c3ccncc3)cccc2C1=O	-8%	16µM*	-6%	8%	14%	23µM*
CCOc1ccc(-c2nc3ccc(-c4nc5ccc(N6CCN(C)CC6)cc5[nH]4)cc3[nH]2)cc1	·	·	11µM*	27%	112%	·
Cc1cc2c(cc(C(=O)N3CCC(C(=O)NC4CCCC4)CC3)n2Cc2c(F)cccc2Cl)o1	-9%	18µM*	-4%	·	-5%	23µM*
CCC(=NCc1ccc(F)cc1)c1c(O)n(C)c(=O)n(C)c1=O	1%	23µM*	0%	4%	-2%	18µM*
C[C@@H]1O[C@@H](O[C@H]2C[C@@H](O)[C@]3(CO)[C@@H]4C(CC[C@]3(O)C2)[C@@]2(O)CC[C@H](C3COC(=O)C3)[C@@]2(C)C[C@H]4O)[C@H](O)[C@H](O)[C@H]1O (stereo not given in full)	-5%	-3%	-1%	·	-22%	?

Screening data deposited in PubChem by National Center for Advancing Translational Sciences (NCATS).
